Results filed as inconclusive are left out. Entries that show only a call come without a potency. The source made the active and inactive calls. Calls follow the shape of the dose curve; as a rule, active = well fitted inhibition curve with a large enough effect; inconclusive = small, poorly fitted or top-dose-only effect; inactive = flat fitted curve, though single readings scatter.

Chain of Calcium and integrin-binding protein 1 (Homo sapiens) (Q99828 whole entry, looked up): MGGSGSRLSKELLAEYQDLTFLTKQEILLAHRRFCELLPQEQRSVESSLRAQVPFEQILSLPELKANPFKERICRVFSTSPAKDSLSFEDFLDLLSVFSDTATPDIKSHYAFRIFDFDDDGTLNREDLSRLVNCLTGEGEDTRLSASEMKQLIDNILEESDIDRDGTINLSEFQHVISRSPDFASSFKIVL

The test addresses Calcium and integrin-binding protein 1 (Homo sapiens) (UniProt Q99828). The experiment in a line: Primary qHTS for Identification of Calcium Integrin Binding Protein 1 (CIB1) Competitor (AID 1508620).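 Also: GST tagged CIB1 binding a fluorescein labelled alphaIIb integrin peptide tracer; top concentration of the series differs between compounds.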 The conditions noted are these: CIB1-GST / FITC-alphaIIb peptide fluorescence polarization; series mostly up to 57.7 µM. The gist of the method: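 CIB1-GST (1 uM final) and compound incubated 15 min at room temperature before adding FITC-alphaIIb peptide tracer (100 nM final). Competition for binding read by fluorescence polarization (ex 480, em 540) after another 15 min at room temperature.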
As for `C[C@H]1CC[C@@]2(OC1)O[C@H]1CC3C4CC[C@H]5C[C@@H](O)CC[C@]5(C)C4CC(=O)[C@]3(C)[C@H]1[C@@H]2C` (stereo partly specified), the Potency result is “inactive”.
For the molecule `COC(=O)C1=CO[C@@H](O[C@@H]2O[C@H](CO)[C@@H](O)[C@H](O)[C@H]2O)/C(=C\CO)[C@@H]1CC(=O)OCCc1ccc(O)cc1`, the Potency entry was “inactive”.
With `C=C(COC(=O)CC(C)C)C1Cc2cc(C(C)=O)ccc2O1` (stereo unspecified), the Potency entry was “inactive”.
In the case of `C/C=C/C=C/C=C/C(=O)OC1C=C2C(O)OC(=O)[C@]2(O)[C@@]2(C)CCCC(C)(C)[C@H]12` (stereo partly specified), the Potency result was “inactive”.
For `COc1cc(C(=O)OC[C@H]2O[C@@H](OC(C)(C)C(=O)O)[C@H](O)[C@@H](O)[C@@H]2O)cc(OC)c1O`, the Potency entry was “inactive”.
`COc1ccc2c(c1)N1C(=O)C[C@@]34C=CC[N@+]5([O-])CC[C@H]2[C@H](CC3)[C@@]145`: the Potency result is “inactive”.
As for `C=C1C(O)CC2C(C(=O)O)=COC(OC3OC(CO)C(O)C(O)C3OC(=O)/C=C\c3ccc(O)cc3)C12` (stereo unspecified), the Potency result was “inactive”.
As for `CC1CCC2(NC1)OC1C(O)C3C4CCC5CC(O[C@@H]6O[C@H](CO)[C@@H](O)[C@H](O)[C@H]6O[C@@H]6O[C@@H](C)[C@H](O)[C@@H](O)[C@H]6O)CCC5(C)C4CCC3(C)C1C2C` (stereo partly specified), the Potency entry was “inactive”.
As for `O=C(OCC1=C[C@@H](O)[C@@H]2C=CO[C@@H](O[C@@H]3O[C@H](CO)[C@@H](O)[C@H](O)[C@H]3O)[C@H]12)c1ccc(O)cc1`, the Potency entry was “inactive”.
For the molecule `CCC12CCCN3CCc4c(n(c5ccccc45)C(O)C1)C32` (stereo unspecified), the Potency result was “inactive”.
As to `CC(=O)c1ccc(O[C@@H]2OC[C@@H](O)[C@H](O)[C@H]2O[C@]2(CO)O[C@H](CO)[C@@H](O)[C@@H]2O)c(O)c1`, the Potency entry is “inactive”.

Source of the values: PubChem BioAssay (NCATS).
